Test results as given in the supplement of paper PMC13380429.
Values without a mark were called inactive.

Test system: Vero E6 infected with SARS-CoV-2
Assay: inhibition of SARS-CoV-2 cytopathic effect; higher = more antiviral protection, active = above 15
Details: 48 h

SMILES	inhibition of SARS-CoV-2 cytopathic effect (1 nM)	inhibition of SARS-CoV-2 cytopathic effect (8.33 nM)	inhibition of SARS-CoV-2 cytopathic effect (100 nM)	inhibition of SARS-CoV-2 cytopathic effect (833.33 nM)	inhibition of SARS-CoV-2 cytopathic effect (10000 nM)
Cc1noc(NS(=O)(=O)c2ccc(N)cc2)c1C [sulfafurazole]	-0.27%	-1.19%	0.89%	-1.49%	0.12%
COc1ccc2[nH]c3c(-c4cccc5ccccc45)nccc3c2c1	-2.63%	0.26%	-0.2%	-4.62%	-2.93%
CCCCCCCCCCC(=O)O[C@H]1CC[C@H]2[C@@H]3CCC4=CC(=O)CC[C@]4(C)[C@H]3CC[C@]12C [Testosterone (undecanoate)]	1.81%	0.82%	0.37%	0.31%	0.21%
Nc1ncnc2c1ncn2[C@@H]1O[C@H](COP(=O)(O)O)[C@@H](O)[C@H]1O [adenosine-phosphate]	-6.5%	-1.98%	-4.25%	-3.83%	-12.6%
O=c1c2ccccc2[se]n1-c1ccccc1 [ebselen]	0.19%	3.3%	2.73%	3.17%	-3.01%
CNCCN(C)Cc1c[nH]nc1-c1ccc(O[C@H]2C[C@H](OCCC3CCOCC3)C2)cc1	0.46%	-0.78%	4.05%	1.11%	1.7%
C[C@]12CCC(=O)C=C1CC[C@@H]1[C@@H]2[C@@H](O)C[C@@]2(C)[C@H]1CC[C@]2(O)C(=O)COP(=O)(O)O [hydrocortisone-phosphate]	1.12%	3.34%	2.4%	2.84%	1.11%
O=[N+]([O-])C(Br)(CO)CO [bronopol]	-0.93%	-3.53%	0.32%	0.51%	-1.05%
CC[C@]12CCCN3CCc4c(n(c5ccccc45)C(=O)C1)[C@@H]32 [vinburnine]	-4.83%	-3.72%	-1.1%	0.35%	-0.52%
Cc1noc(C)c1-c1ccc(-c2cc(C(N)=O)c(NC(N)=O)s2)c(O[C@H]2CCNC2)c1	1.7%	2.12%	2.46%	-12.1%	2.19%
N=C(N)NS(=O)(=O)c1ccc(N)cc1 [sulfaguanidine]	1.47%	1.27%	-0.35%	0.47%	1.22%
CCCCCCOc1nsnc1C1=CCCN(C)C1 [xanomeline]	0.86%	-0.07%	-1.23%	-1.94%	-0.8%
CCCCc1ncc(/C=C(\Cc2cccs2)C(=O)O)n1Cc1ccc(C(=O)O)cc1 [eprosartan]	-1.35%	-0.99%	-0.35%	-0.6%	2.22%
O=C(N/N=C/c1ccc([N+](=O)[O-])o1)c1cc([N+](=O)[O-])cc([N+](=O)[O-])c1O [nifursol]	0.19%	3.21%	2.56%	2.62%	2.82%
Cc1ccccc1C(OCCN(C)C)c1ccccc1 (stereo not given) [orphenadrine]	0.59%	0.5%	-0.66%	1.65%	-0.73%
Cc1cnc(NC(=O)Nc2cc(Br)c(C)cc2OC[C@@H]2CNCCO2)cn1	1.08%	0.44%	1.44%	-2.34%	-10.4%
CCN(CC)CC1CCN(c2ncc3ncnc(Nc4ccc(F)c(Cl)c4)c3n2)CC1	1.37%	1.44%	-3%	-7.12%	21.6% (active)
COc1cc2c(cc1OC)CN(CCc1ccc(NC(=O)c3cccc4c(=O)c5cccc(OC)c5[nH]c34)cc1)CC2 [elacridar]	14.2%	2.41%	0.67%	-0.09%	-4.73%
